# Screening results: PubChem BioAssay, National Center for Advancing Translational Sciences (NCATS)
# Rows were chosen to be rich in hits. Some 21% of all compounds tested hit in one or more screens of this group.
# Pf growth 96h = inhibits malaria parasite growth, 96 h. P. falciparum luciferase reporter growth, 96 h. Potency, µM (top dose mostly 28.7 µM), without a hit: top-dose activity change, negative = inhibition, actives largely listed as inhibitors. hit rate 6.9% among 320,000; also: potency is read from the fitted curve at half-maximal effect; % is scaled to controls: 0 for no effect and ±100 for the full control effect
#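 Infected RBCs, 2% Hct / 0.05% parasitemia final; luciferase-reporter P. falciparum; cpd 96 h, 37 C, 5% CO2; luciferase detection reagent; luminescence.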
# Pf growth 48h = P. falciparum growth inhibition at 48 hours (one generation) | P. falciparum luciferase growth in erythrocytes, 48 h | AID 504832 | Potency, µM (titrated, usually from 28.7 µM), inactives show at the highest dose activity change, negative = inhibition, usual class: inhibitors | hit rate 5.9% among 310,000; also: potency is read from the fitted curve at half-maximal effect; % is scaled to controls: 0 for no effect and ±100 for the full control effect
#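 First compound was added to culture medium, then infected red cells at 0.1% parasitemia and 2% hematocrit (final). After incubation at 37 C under 5% CO2, luciferase detection reagent was dispensed and light output recorded.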
# Cycloheximide cs = counter-screen for Shiga toxin inhibitors: cycloheximide protein synthesis inhibition. cell reporter, cycloheximide protein synthesis inhibition counterscreen. max response, %. hit rate 12% among 300,000; in the data active = max response mostly above about 13%, no sharp cut-off; inactive = mostly below about 14%; also: read at 38.3 µM for the half of the compounds with a filed dose; 0% is about no effect
# Shiga inhibitor = Shiga toxin inhibition | AID 2315 | Vero cells, Shiga toxin protein synthesis inhibition reporter | inhibition, % at 38.7 µM | hit rate 9.2% among 290,000; in the data active = inhibition mostly above about 28%, no sharp cut-off; inactive = mostly below about 43%; also: 0% is about no effect
# NS1 function inh = inhibitors of influenza NS1 protein function | Potency, µM (highest dose often 46.1 µM), without a hit: at the top dose activity, positive = more growth | hit rate 0.4% among 270,000 | AID 2326; calls by dose curve; also: potency is read from the fitted curve at half-maximal effect; actives are rising curves; nearly all actives have a fitted effect of over 50% in size
#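 S. cerevisiae expressing influenza A NS1, grown in glucose, washed, then diluted 1:100 into pH 6.0 -URA galactose medium with 23 nl compound. Growth recovery read as OD600; NS1-free strain serves as control.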
# Active calls of the source: *; ? = inconclusive; nt = no result given; [ ] = dose if it differs, or a comment. Unless noted, calls follow the shape of the dose curve; as a rule, active = well fitted inhibition curve with a large enough effect; inconclusive = small, poorly fitted or top-dose-only effect, or another doubt; inactive = no such curve, though single readings can be large or run the other way.
SMILES,Pf growth 96h,Pf growth 48h,Cycloheximide cs,Shiga inhibitor,NS1 function inh
CC1(C)C(=O)OC(c2cc(Br)ccc2O)C(C)(C)C1=O (stereo not drawn),31%,12µM*,0,-14,-5%
Cc1ccc(Cn2ccc(O)c(Cc3ccccc3)c2=O)cc1,?,?,5,21,6%
Cc1nn(C)c(C)c1S(=O)(=O)N1CCCC(C(=O)NC2CCCCC2)C1 (stereo not drawn),?,-4%,-3,17,-8%
O=C(NC1CCCCC1)C1Cc2ccccc2CN1S(=O)(=O)c1ccc(F)cc1 (stereo not drawn),13µM*,?,0,4,-8%
O=C(O)CC(Cc1ccccc1)c1ccc2c(c1)OCO2 (stereo not drawn),56%,35%,1,8,-56%
CCN(CC(=O)NCc1ccc(Cl)cc1)C(=O)CSCC(=O)Nc1ccc(OC)cc1,-1%,?,nt,nt,nt
CCOC(=O)N1CCN(C(=O)c2ccc(CS(=O)Cc3ccc(C)cc3)o2)CC1 (stereo not drawn),?,12%,-2,6,5%
COc1cc([N+](=O)[O-])cc(/C=N/NC(=O)Cn2nccc2C)c1O,39%,6%,-3,5,-4%
CCc1c(C)nc2cc(-c3ccc(OC)c(OC)c3)nn2c1N1CCCC1,0%,13µM*,-1,-10,-66%
CCOC(=O)c1c(-c2ccc(OC)cc2)oc2cc(Br)c(O)cc12,?,?,-6,-16,-3%
O=C1CCN(C(=O)Cc2ccccc2[N+](=O)[O-])CC1,-17%,-4%,1,-9,nt
Cc1ccsc1C(=O)OCC(=O)N1CCOCC1,18%,64%,35*,73*,0%
O=[N+]([O-])c1cc(S(=O)(=O)N2CCCC2)ccc1N/N=C/c1cccnc1,?,-13%,2,-9,15%
CCC(=O)N1CCc2cc(S(=O)(=O)NCCC(=O)NC3CCCCCC3)ccc21,?,?,15,-5,6%
O=C(NC1CCCc2ccccc21)c1cn2ccccc2n1 (stereo not drawn),1%,8%,19*,15,nt
COC(=O)c1ccccc1NC(=O)N1CCN(c2ccc(F)cc2)CC1,4.1µM*,-9%,1,-20,0%
COC(=O)C1=CN(c2ccc(OC)cc2)C=C(C(=O)OC)C1c1cccc(F)c1,-6%,?,-2,-2,-10%
CCCCC(=O)Nc1c(C)cc(C)cc1Cl,-3%,nt,9,44,-6%
COc1cccc(N(C(=O)Cn2nnc(-c3ccc(C)o3)n2)C(C(=O)NC(C)(C)C)c2cccs2)c1 (stereo not drawn),-19%,13µM*,-2,-6,-15%
CCOC(=O)c1c(C)oc2c1C(=O)c1ccccc1C2=O,-3%,0.74µM*,30*,50*,-32%
CC(C)C[C@H](N)c1nnc(S(=O)(=O)Cc2cccc(F)c2)o1,nt,-4%,32*,29,-177%
O=C(Nc1ccc(CN2CCCCC2)cc1)c1ccc(Br)o1,nt,?,31*,79*,3%[9.22 µM]
Brc1ccc(C=Nc2ccc(Nc3ccccc3)cc2)s1,13µM*,?,4,-9,?
O=C(NC1CCCC1)C(c1ccc(F)cc1)N(Cc1ccc(F)cc1)C(=O)c1ccn[nH]1 (stereo not drawn),92%,-5%,2,-10,19%
COc1cccc(/C=C/c2ccc3cccc(O)c3n2)c1,24%,52%,47*,121*,-1%
SMILES,Pf growth 96h,Pf growth 48h,Cycloheximide cs,Shiga inhibitor,NS1 function inh
COc1ccccc1CCC(=O)Nc1nccs1,1%,nt,14*,32,1%
CC(C)Cc1nn2c(N)c(/C=C3\C=Nc4ccccc43)c(=O)nc2s1,?,?,3,-6,nt
Cc1cc2c(c(=O)o1)C(c1ccc([N+](=O)[O-])o1)C(C#N)=C(N)O2 (stereo not drawn),9%,2%,2,-2,9%
Cc1nn(-c2ccccc2)c(N)c1C1(O)C(=O)N(C(C)C)c2ccccc21 (stereo not drawn),-15%,15%,-2,-5,15%
CCOC(=O)C(=NC(C)C)NNc1cc(Cl)ccc1Cl,0%,?,2,-12,4%
CC(Sc1nc2ccccc2o1)C(=O)O (stereo not drawn),-5%,170%,37*,79*,-4%
CCOc1ccc(NS(=O)(=O)c2ccc(N)cc2)cc1,nt,-1%,6,-5,4%
COc1ccc(/C=C/C(=O)C(C)(C)C)cc1OC,?,-11%,16*,12,-3%
Cc1cc(C)c(S(=O)(=O)N/N=C/c2ccc3c(c2)OCO3)c(C)c1,-1%,-1%,14*,22,-60%
O=C(COc1ccc2ccccc2c1)Nc1nccs1,18%,209%,42*,52*,-3%
O=C(c1ccc(Cl)c(S(=O)(=O)NCc2ccccc2)c1)N1CCN(c2ccccn2)CC1,4.7µM*,?,9,-7,-19%
CCCCCCN(C(=O)CCCCCN1C(=O)NC(c2ccc(-c3ccccc3)cc2)C(C(=O)OCc2ccccc2)=C1C)C(C(=O)NCCCC)c1ccccn1 (stereo not drawn),2.3µM*,2.9µM*,-3,-5,-13%
Cc1cccc(C(=O)NCC(=O)N2CCCCCCC2)c1,73%,85%,nt,nt,nt
Cc1cc(C(=O)N/N=C/C=C/c2ccccc2)c(C)o1,20%,-2%,13,-9,-1%
C=CCNc1ncnc2c1cnn2-c1ccc(Cl)cc1,430%,184%,33*,52*,-4%
COc1ccc(CCNC(=O)c2cc(COc3c(C)cccc3C)on2)c(OC)c1,-20%,1%,77*,65*,4%
Cc1ccc(Nc2nc(N)nc(CN3CCN(C)CC3)n2)cc1,nt,35%,32*,81,5%
COCCNC(=O)c1cc(Br)ccc1Cl,36%,0%,-1,-6,5%
Cc1c(CC(=O)O)c(=O)oc2c(C)c(OCc3ccc(F)cc3F)ccc12,26%,9%[0.00184 µM],1,-10,2%
CC1CC1C(=O)OCC(=O)NC(=O)NC12CC3CC(CC(C3)C1)C2 (stereo not drawn),37%,35%,43*,86*,nt
COc1ccc(C2=Nn3c(nnc3-c3cc(OC)cc(OC)c3)SC2)cc1,nt,nt,9,7,nt
CCOC(=O)c1ccc(NS(=O)(=O)N2CCCCCC2)cc1,nt,50%,32*,74*,-30%
O=C(Nc1cccc(S(=O)(=O)N2CCCCC2)c1)c1ccccc1NS(=O)(=O)c1ccc(F)cc1,8.3µM*,12µM*,0,24,6%
Fc1cccc(NC(=S)N2CCCCC2)c1,2%,0%,-2,-8,-4%
Cn1c(-c2ccccn2)[n+](C)c2ccccc21,25%,24%,1,-5,2%
N=c1ccn(Cc2cccc(F)c2)cc1,2%,2.3µM*,-4,-4,0%
O=C(CN1C(=O)C(=O)N(C2CCCC2)C1=O)Nc1ccc(N2CCOCC2)cc1,?,14%,1,-8,nt
COCCn1c(=O)[nH]c(=O)c2c1nc(-c1ccc(-c3ccc(Cl)cc3[N+](=O)[O-])o1)n2Cc1ccccc1,4.1µM*,4.7µM*,-2,-3,21%
Clc1ccc(CSCc2ccc(Cl)cc2Cl)c(Cl)c1,nt,nt,nt,nt,-7%
